# Most compounds without a hit are left out; they make up all but 3.4% or so of the library.
# LGR2 inh: inhibitors of bursicon-induced LGR2 CRE-luciferase signal, primary screen, cell-based, HEK293, CRE-luciferase reporter, bursicon stimulation | AID 720647, 2013 | bursicon-stimulated, 4 h | inhibition, % at 9.99 µM | 380,000 compounds, 0.35% hits;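 active = drop in luminescence signal, shown as inhibition above about 50% in the replicate tests, limit read from the data, passing the limit was not always enough; inconclusive = probably only some replicates passing the limit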;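 also: agonist challenge used bursicon conditioned medium at about half maximal strength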
# PGC1a acetyl inh: inhibitors of PGC1a acetylation signal, primary screen, cell-based, U2OS, AlphaScreen, inhibitor mode; AlphaScreen anti-acetyl-lysine; with virally co-expressed GCN5 acetyltransferase; 350,000 compounds, 0.17% hits; AID 651687, 2012; inhibition, % at 15.6 µM;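 active = every replicate shows inhibition of at least 40%; inconclusive = mean inhibition at least 40% but some replicate below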;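 also: 0% = neutral control wells and 100% = positive control wells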
# EWS-Fli block: EWS/Fli-driven NR0B1 reporter inhibitors, primary screen, A673 cells, NR0B1 luciferase, luminescence, MLPCN library | viability-normalised | inhibition, % at 12.6 µM | 350,000 compounds, 0.67% hits;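 active = mean inhibition of at least 50% after viability correction, with every replicate also passing that limit; inconclusive = mean reaches 50% but only one of two replicates passes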;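 also: firefly luciferase signal divided by Alamar Blue viability fluorescence both relative to DMSO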
# PAX8 reporter: inhibitors of PAX8-driven TPO luciferase reporter, primary screen, RMG-I cells, single concentration. SteadyGlo, 24 h. AID 652154, 2013. 360,000 compounds, 1.2% hits. inhibition, % at 12.6 µM;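 active = mean replicate inhibition at least 60% with every replicate also reaching 60%; inconclusive = only one of the two criteria is met; inactive = mean below 60% and not all replicates reaching 60%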;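 also: luciferase light reporting Pax8 driven TPO promoter activity; plate controls were median of neutral control wells for no effect and mitoxantrone controls for full effect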
# Ecoli rRNA inh: reduced GFP signal of wild-type E. coli, primary screen, bacterial rRNA inhibitor project, GFP/RFP fluorescence, OD600, single point | E. coli WT GFP vs humanized-ribosome RFP mutants, 24 h; stronger effect = lower value; DMSO median 0, no signal -100 | GFP signal change (wild-type ribosome), % (concentration not given with the values) | 350,000 compounds, 1.6% hits | AID 720706, 2013;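 active = significant combined selectivity score with lowered wild-type GFP, culture density cut under 30%, mutant RFP and density less affected; inactive = any of these conditions unmet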
# SIRT5 inh: SIRT5 desuccinylase inhibitors, primary screen, biochemical, fluorescence imaging, single point, set 5; inhibition, % at 15 µM; AID 652115, 2013; 330,000 compounds, 1.1% hits; Purified SirT5, succinyl-peptide AMC, trypsin-coupled fluorescence; NAD-dependent protein deacylase sirtuin-5, mitochondrial (Homo sapiens), Q9NXA8; in the data active = inhibition above about 15%; inconclusive = no clear call, values can overlap the other calls
# Target sequence (Q9NXA8 whole entry, looked up): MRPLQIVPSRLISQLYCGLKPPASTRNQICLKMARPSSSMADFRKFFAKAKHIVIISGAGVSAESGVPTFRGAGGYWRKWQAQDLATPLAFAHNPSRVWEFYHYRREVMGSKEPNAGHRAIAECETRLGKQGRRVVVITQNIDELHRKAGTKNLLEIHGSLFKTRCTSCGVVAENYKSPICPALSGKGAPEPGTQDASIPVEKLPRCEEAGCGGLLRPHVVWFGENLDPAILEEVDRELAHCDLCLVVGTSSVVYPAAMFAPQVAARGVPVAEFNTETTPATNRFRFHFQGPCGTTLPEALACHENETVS
# DNA binder FP: DNA binders by acridine orange displacement, dose response, counter-screen for EWS/Fli inhibitor project, biochemical, fluorescence polarization, cherry-pick; shares compounds with EWS-Fli block; salmon sperm DNA acridine orange fluorescence polarization; AC35, µM (series often up to 68 µM), for the others: at the highest dose activity change, negative = DNA binding; 640 compounds, 2% hits; AID 720586, 2013;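 active = fitted curve reaches a 35% signal fall AC35 below twice the sample's top valid tested dose, actives reach about 48 µM in these data; inactive = the rest, including activity in the rising direction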;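 also: lower polarization ratio signals compound binding to DNA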
# Starred values were filed as active, the others as inactive; ? = inconclusive; . = no result shown; ! = not confirmed by another sample.
SMILES,LGR2 inh,PGC1a acetyl inh,EWS-Fli block,PAX8 reporter,Ecoli rRNA inh,SIRT5 inh,DNA binder FP
COC(=O)C1=C(C)N(Cc2ccccc2)C(=NCc2ccccc2)N[C@H]1c1cccc(C(F)(F)F)c1,.,0.8,.,.,.,.,.
CCN1CCS/C1=C\C=C\C1=[N+](CC)CCS1,23.7,.,52.7*,76.1*,-32.4,18.4*,-1.2%
O=C(Nc1ccc2c(c1)OCO2)N1C[C@@H]2N[C@H](C1)C2c1ccc(C=Cc2ccccc2)cc1 (some centres undefined),15.8,-8.3,65.1*!,-18.8,-60.0,17.0*!,-5.4%
CCOC(=O)C1=CCN(S(=O)(=O)c2ccc(C)cc2)C1c1ccccc1F (centres undefined),-13.4,-16.1,-0.1,14.3,-24.6,-1.6,.
CCC(=O)Nc1ccc2c(c1)OC[C@@H](C)N(C(=O)NC(C)C)C[C@@H](C)[C@H](OC)CN(C)C2=O,3.2,5.2,30.5,-37.1,2.5,-1.1,.
COc1cccc(-c2ccc3n(c2=O)C[C@H]2[C@H](CO)[C@@H](C(=O)N(C)C)[C@@H]3N2Cc2cncnc2)c1,2.4,.,3.4,1.5,0.6,-25.5,.
N#CC1=C(N)Oc2cc(N)ccc2C1c1cccc(Br)c1 (centres undefined),-3.9,-40.8,61.8*,64.1*,-15.0,-3.6,5.6%
CCN1CCN(Cc2ccc(NC(=O)c3cc(NC(=O)c4ccno4)cc(OC)c3)cc2C(F)(F)F)CC1,7.7,-11.3,27.3,-9.9,-10.4,-6.0,.
COC(=O)c1nn(-c2ccccc2)c(Sc2ccc(Cl)cc2)c1/C=N/O,.,-17.5,.,.,.,.,.
Cc1cc(C(F)(F)F)n(-c2nc(C(=O)NNS(=O)(=O)c3ccccc3)cs2)n1,.,41.9,.,-7.2,.,.,.
Cc1ccc2c(CSc3nc4ccccc4c(=O)n3CCCO)cc(=O)oc2c1C,.,-9.1,.,.,.,.,.
CN1c2ccc(-c3ccc(C#N)cc3)cc2[C@H]2[C@H](CCN2S(=O)(=O)c2cccc(F)c2)[C@@H]1CO,2.3,24.0,61.2*,73.0*,-5.6,-1.2,-11.0%
COc1cc(-c2cnc3c(NC=O)cc(-c4cccc(NC(C)=O)c4)cn23)cc(OC)c1OC,-18.5,1.8,62.1*,105.1*,-1.6,1.3,-10.4%
COc1ccc2c3c([nH]c2c1)[C@H](CO)N(C(=O)CN(C)C)CC31CCN(CC2CCCC2)CC1,-7.1,.,1.7,-14.7,5.7,0.9,.
Oc1[nH]c2ccc(Br)cc2c1N=NC(=S)N1CCOCC1,-1.6,39.2,57.1*,91.2*,-32.3,-1.8,-3.3%
COC(=O)CC1(C(=O)OC)Oc2ccc(Br)cc2C(=O)N1c1cccc(Cl)c1Cl (centres undefined),19.7,.,63.7*,40.7,-13.1,-2.2,-8.0%
CC(C)NC(=O)Nc1ccc2c(c1)C(=O)N([C@@H](C)CO)C[C@@H](C)[C@H](CN(C)CC1CCCCC1)OCCCC[C@@H](C)O2,1.7,8.8,.,3.8,1.3,4.3,.
OCC1OC(n2cnc3c(NCc4ccco4)ncnc32)C(O)C1O (centres undefined),-4.1,.,75.8*,104.3*,4.6,1.0,-13.5%
CN(C)c1ccc(N=Nc2nc3ccccc3n2C)cc1,102.8*,-8.7,86.4*,89.7*,15.6,-1.8,-2.7%
CC(C)C#Cc1cnc2c(c1)C(=O)N([C@@H](C)CO)C[C@H](C)[C@H](CN(C)C(=O)Nc1ccc(F)cc1)O2,18.0,-3.5,11.3,.,-2.7,2.2,.
COc1ccc(-c2ccc3c(c2)[C@H]2[C@H](CCN2S(=O)(=O)c2ccc(OC)cc2)[C@@H](CO)N3C)cc1,12.1,2.2,54.7*,79.4*,0.3,8.2,5.0%
O=c1oc(-c2ccccc2NS(=O)(=O)c2ccccc2)nc2ccccc12,7.4,9.3,.,.,.,.,.

# Screening data as filed in PubChem.
